Sampled rows, rich in hits. Any-hit rate of the full collection: about 19%.
IL-1B inflam inh – inhibitors of inflammasome signaling (IL-1 beta secretion); activity change, % at 57.5 µM; THP-1 LPS/ATP IL-1B secretion, AlphaLISA, 16 h; stronger effect = lower value; 360,000 tested, 4.7% active; in the data active = activity change below about -50%; inconclusive = mostly about -30% to -49%
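Secreted IL-1B measured by AlphaLISA bead assay after 16 h compound exposure of THP-1 cells; compounds (final up to 57.5 uM) added 1 h before LPS (250 ng/mL) and ATP (1.25 mM) stimulation; lower signal means less secretion.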
DT40 TDP1 CPT – DT40-hTDP1 cell growth loss with CPT | chicken DT40 Tdp1-/-;hTDP1 cells + 20 nM CPT, ATP luminescence, 48 h | Potency, µM (top dose mostly 46.2 µM), actives largely listed as inhibitors | 420,000 tested, 12% active; also: nearly all actives have a fitted effect of over 55% in size
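Cell growth measured by CellTiter-Glo luminescence after a minimum 48 h, 37 C compound exposure with 20 nM CPT in Tdp1-knockout DT40 cells stably expressing hTDP1, seeded 400/well; qHTS titration format.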
HT1080NT lethal – kills 2HG-producing HT-1080-NT fibrosarcoma cells; Potency, µM (highest dose often 46.1 µM), most hits filed as cytotoxic; AID 686970; HT-1080-NT fibrosarcoma viability, CellTiter-Glo ATP luminescence, 48 h; 360,000 tested, 1.6% active;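 also: NT is the 2HG producing partner of a matched IDH1 knockdown line; nearly all actives have a fitted effect of over 55% in size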
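HT-1080-NT; 750 cells/well; 5% FBS RPMI; 48 h compound, 37 degrees C; CellTiter-Glo luminescence; curve fitting and curve-class assignment.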
DT40 TDP1 no CPT – qHTS for Inhibitors of human tyrosyl-DNA phosphodiesterase 1 (TDP1): qHTS in cells in absence of CPT; DT40 Tdp1-/- hTDP1 cells, no CPT, ATP luminescence, 48 h; Potency, µM (highest dose often 46.2 µM), hits mostly inhibitors; 420,000 tested, 15% active; also: nearly all actives have a fitted effect of over 55% in size
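Chicken DT40 Tdp1-/- cells complemented with human TDP1, screened without camptothecin (DMSO vehicle only), 400 cells/well. Compounds pin-transferred, cells incubated at 37 °C for at least 48 hr. Growth read as ATP-dependent luminescence (CellTiter-Glo, 30 min at RT).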
HT1080 IDH1KD tx – toxicity to HT-1080 IDH1 knockdown cells (counter line) | AID 686971 | Potency, µM (titrated, usually from 46.1 µM), hits mostly cytotoxic | 360,000 tested, 2% active | HT-1080 IDH1 knockdown viability, ATP luminescence, 48 h
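HT-1080-IDH1KD cells (IDH1 knocked down), 750/well in RPMI with 5% FBS, treated with compound 48 h at 37 degrees C. Viability by CellTiter-Glo luminescence, normalised to DMSO and no-cell wells; concentration-response curves classed.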
A number is an active result; 0 = inactive; ? = inconclusive; - = no result given; [ ] = dose if it differs, or a comment. Unless noted, calls follow the shape of the dose curve; as a rule, active = well fitted curve in the direction sought with a large enough effect; inconclusive = small, poorly fitted or top-dose-only effect, or another doubt; inactive = no such curve, though single readings can be large; an effect the other way counts as inactive or inconclusive.

SMILES | IL-1B inflam inh | DT40 TDP1 CPT | HT1080NT lethal | DT40 TDP1 no CPT | HT1080 IDH1KD tx
COc1ccccc1S(=O)(=O)Cc1ccc(C(=O)NCc2ccc(Cl)cc2)o1 | - | ? | - | 18µM | -
COc1ccc(CCNC(=O)CNS(=O)(=O)c2ccc(F)c(Cl)c2)cc1OC | 0 | 0 | 0 | 0 | 0
COc1ccc(S(=O)(=O)N2CCOCC2)cc1NC(=O)c1ccc(OC(F)F)cc1 | 0 | ? | 0 | ? | 0
Cc1ccc2nc(CO)[nH]c2c1 | - | 0 | - | 0 | -
CCOC(=O)N1CCN(C(=O)c2oc3ccc(S(=O)(=O)N4CC(C)CC(C)C4)cc3c2C)CC1 (stereo not drawn) | ? | ? | 0 | ? | 0
Cc1cccc(NC(=O)Cc2nc(-c3c[nH]c(C(=O)N4CCCC4)c3)cs2)c1 | 0 | ? | 0 | ? | 0
COc1ccc(Cl)cc1Cn1c(C)c(C(=O)NCc2ccc(F)cc2)sc1=O | 0 | ? | 0 | ? | ?
CCOc1cccc2sc(=NC(=O)CCS(=O)(=O)c3ccc(F)cc3)n(C)c12 | 0 | ? | 0 | 16µM | 0
COc1ccc(C(C)(NC(C)=O)c2nc(-c3cc(F)cc(F)c3)cs2)cc1 (stereo not drawn) | 0 | 16.4µM | 0 | 20.6µM | 0
CCOC(=O)COc1cc(N2C(=O)CSCC2=O)c(Cl)cc1Cl | -99 | 0 | 0 | 0 | 0
CC1CN(C(=O)COc2ccc3c(-c4ccccc4)cc(=O)oc3c2)CC(C)O1 (stereo not drawn) | 0 | 0 | 0 | 0 | 0
CCOC(=O)C(Cc1cc(N)c(Oc2ccc(OC)cc2)c(N)c1)NC(C)=O (stereo not drawn) | 0 | 0 | ? | 0 | 0
O=C(CCc1ccncc1)NC1CCCc2c1cnn2-c1ccc(F)cc1F (stereo not drawn) | 0 | ? | ? | ? | 0
CC(=O)NC(C)(c1ccccc1)c1nc(-c2csc3ccccc23)cs1 (stereo not drawn) | 0 | 20.6µM | ? | 16.4µM | 0
COc1ccc(C(=O)COC(=O)CNS(=O)(=O)c2ccc(C)cc2)cc1 | 0 | 0 | 0 | 0 | 0
CC(C)c1ccccc1-n1c(SCc2cc(=O)oc3ccc4ccccc4c23)nnc1-c1cccnc1 | -50.8 | ? | 0 | 14.6µM | ?
Oc1ccc(N=Nc2ccccc2C(F)(F)F)c2cccnc12 | 0 | 0.82µM | 0 | 1µM | ?
COc1ccc(-c2ccc(CN3C(C)C(=O)N(Cc4cn(CCC5OCCO5)nn4)CCS3(=O)=O)cc2)cc1OC (stereo not drawn) | 0 | 18.4µM | 0 | 11.6µM | 0
CC(=O)N1CC2(CC(c3ccccc3F)=NO2)CN1c1ccc(Cl)cc1 (stereo not drawn) | 0 | ? | 0 | ? | 0
CCOC(CN=c1nc(N(C)C)ss1)OCC | -101 | 0.58µM | 0 | 0.73µM | ?
N#Cc1c(Nc2ccccc2Cl)s[nH]c1=O | -59 | 15µM | ? | 5.2µM | 16µM
Fc1cccc(Cc2c(-c3cccc(Cl)c3)nc3ccc(Cl)cn23)c1 | 0 | ? | 0 | ? | 0
CCOC(=O)c1sc(NC(=O)c2cccc(S(=O)(=O)N3CCc4ccccc43)c2)c(C#N)c1C | 0 | 5.8µM | ? | 2.9µM | ?
FC(F)(F)COc1cc(-c2nnc(SCc3ccccc3)n2Cc2ccco2)cc(OCC(F)(F)F)n1 | 0 | ? | 0 | 29µM | 0
COc1ccc(CC(N)c2csc(Nc3nc(C)cnc3C)n2)cc1 (stereo not drawn) | 0 | 18µM | ? | 15µM | ?
SMILES | IL-1B inflam inh | DT40 TDP1 CPT | HT1080NT lethal | DT40 TDP1 no CPT | HT1080 IDH1KD tx
CN1CCN(S(=O)(=O)c2ccc(N3CCN(c4ccccc4Cl)CC3)nc2)CC1 | 0 | 20.6µM | 0[9.24 µM] | 14.6µM | 0
Cc1ccc(-c2nc3c(c(SCC(=O)N4CCOCC4)n2)COC(C)(C)C3)cc1 | 0 | ? | 0 | ? | 0
COc1ccc(/C=N/NC(=O)c2ccncc2)cc1CSc1nc2ccccc2s1 | 0 | ? | 0 | ? | 0
CCN(CC)C(=O)CSc1nc2ccccc2c(=O)n1CCC(=O)N1CCN(c2ccccc2)CC1 | 0 | 16µM | 0 | ? | 0
CCNC(=O)/C(=C/c1ccc2c(c1)OCO2)NC(=O)c1ccc(Br)cc1 | 0 | 0 | ? | 0 | 0
Cc1ccc(CN2CCN(/N=C/c3ccc(C(=O)O)cc3)CC2)cc1 | 0 | 0 | 0 | 0 | 0
Cc1ccc(-c2nc(-c3nccc4ccccc34)oc2-c2ccccc2)cc1 | 0 | ? | 0 | 13µM | 0
O=c1oc2cc(Oc3c([N+](=O)[O-])cc(C(F)(F)F)cc3[N+](=O)[O-])ccc2c2c1CCCC2 | -82 | 8.2µM | ? | 13µM | 0
Cc1ccccc1-c1cc2nc(NCc3ccc4occc4c3)n(C)c(=O)c2s1 | 0 | 18µM | 0 | ? | 0
CCCn1c2ccccc2c2cnn(CC(=O)NCCCN3C(C)CCCC3C)c(=O)c21 (stereo not drawn) | 0 | ? | 0 | ? | 0
CCN(CC)C(=O)C(=O)c1ccn(-c2c(C)csc2C(=O)OC)c1 | 0 | 0 | 0 | 0 | 0
Cc1cc(C)c(NC(=O)c2c(C)oc3c2C2=NCCN2C=N3)c(C)c1 | - | 16µM | - | 16µM | -
CC(C)c1onc(C(=O)N2CCCCCC2)c1[N+](=O)[O-] | 0 | 0 | 0 | ? | 0
CNC(=O)c1c(NC(=O)CS(=O)(=O)c2ccc(Cl)cc2)sc(C)c1C | 0 | 9.2µM | 0 | ? | 0
Cc1c(C(=O)N2CCOCC2)oc2ccc(S(=O)(=O)N3CCCC3)cc12 | 0 | 0 | 0 | 0 | 0
CCCN1C(=O)/C(=C/C=C2\N(CC)c3ccccc3C2(C)C)SC1=S | 0 | ? | 0 | 13µM | 0
O=S(=O)(NCC(c1ccco1)N1CCc2ccccc21)c1ccccc1 (stereo not drawn) | 0 | 23µM | 0 | 18µM | 0
O=[N+]([O-])c1cc(S(=O)(=O)C(F)(F)F)ccc1N1CCN(c2ccccc2)CC1 | ? | ? | 0 | 16.4µM | 0
Cc1ccc(-c2nc3sc(CCNS(=O)(=O)c4cc(F)ccc4F)c(C)n3n2)cc1 | - | ? | - | 21µM | -
COc1ccc(/C=C2\CC/C(=C\c3ccc(OC)c(OC)c3)C2=O)cc1OC | 0 | 16µM | ? | 21µM | ?
CC(C)c1ccc(C2=CC(c3cccc(Cl)c3)n3ncnc3N2)cc1 (stereo not drawn) | - | ? | - | 23µM | -
Cc1ccc(C2OC34CCCCCC3C(C#N)(C(=N)O4)C2(C#N)C#N)cc1 (stereo not drawn) | 0 | 0 | 0 | ? | 0
CC1CCCN(CCCNC(=O)c2coc3nc4ccccc4nc23)C1 (stereo not drawn) | 0 | 0 | 0 | 0 | 0
CC1CCC2(CC1)NC(=O)N(CC(=O)c1cn(CCC#N)c3ccccc13)C2=O (stereo not drawn) | 0 | 0 | 0 | 0 | 0

High-throughput results deposited in PubChem BioAssay by National Center for Advancing Translational Sciences (NCATS).
